According to PubChem BioAssay AID1224921 (Broad Institute, 2016):
Out of some 1,400 compounds screened, about 350 (25%) were called active. About 2% were inconclusive and are not listed. How the calls were made is not given here. The list is a sample of the results. Entries with a potency or affinity are not part of this list.

Experiment: C. difficile growth inhibition, confirmation, 4-point retest (AID 1224921);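 further: plate controls were DMSO wells for no effect and levofloxacin 16 µg/mL wells for full effect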
Settings: Clostridioides difficile clinical isolate growth, OD600, 24 h, active compounds read low; at 30 µM unless noted

Max activity, inactive:
CCC(=O)Nc1ccc2c(c1)OC[C@@H](C)N(CC1CCCCC1)C[C@@H](C)[C@@H](OC)CN(C)C2=O -9.08% [at 8 µM], COc1cccc(NC(=O)N[C@H]2C=C[C@H](CC(=O)Nc3ccc(-c4ccccc4)cc3)O[C@@H]2CO)c1 43%, C[C@H]1CN([C@@H](C)CO)S(=O)(=O)c2ccc(C3=CCCCC3)cc2O[C@H]1CN(C)Cc1ccncc1 40.6%, C[C@H]1CN([C@@H](C)CO)C(=O)c2cc(/C=C/c3ccccc3)cnc2O[C@@H]1CN(C)C(=O)CN(C)C -3.88% [at 0.5 µM], C[C@H](CO)N1C[C@H](C)[C@@H](CN(C)Cc2cccnc2)Oc2cc(C3=CCCCC3)ccc2S1(=O)=O 29%, N#C[C@@H]1[C@@H](c2ccc(C#Cc3ccccc3F)cc2)[C@H](CO)N1C(=O)C1CCCCC1 38.8%, C[C@@H]1CN([C@@H](C)CO)C(=O)c2c(c3ccccc3n2C)-c2ccccc2CO[C@H]1CN(C)S(=O)(=O)c1cccc(C#N)c1 31.4%, O=C(C[C@@H]1C[C@H]2c3cc(NC(=O)Nc4ccc(C(F)(F)F)cc4)ccc3O[C@H]2[C@@H](CO)O1)NCc1ccc(Cl)cc1 -9.79% [at 8 µM], C[C@@H]1CN([C@H](C)CO)S(=O)(=O)c2ccc(C3=CCCCC3)cc2O[C@H]1CN(C)Cc1ccncc1 -20.4% [at 1.95 µM], CN1C(=O)c2cc(NC(=O)c3ccc(C(F)(F)F)cc3)ccc2OC[C@H]2O[C@H](CC(=O)NCc3ccc4c(c3)OCO4)CC[C@H]21 -12.1% [at 0.5 µM], C[C@@H]1CN([C@@H](C)CO)C(=O)c2cc(C#C[C@@H](C)O)cnc2O[C@@H]1CN(C)Cc1ccc(-c2ccccc2)cc1 27.9%, CCCNC(=O)[C@@H]1[C@@H](CO)[C@@H]2Cn3c(cccc3=O)[C@H]1N2C(=O)NCCC -6.96%, CO[C@@H]1CN(C)C(=O)c2cc(NC(=O)Nc3cccc(Cl)c3)ccc2OC[C@H](C)N(C(=O)Nc2c(C)noc2C)C[C@H]1C -9.85%, COC(=O)[C@H]1[C@H](CO)[C@H]2Cn3c(ccc(-c4cccc(F)c4)c3=O)[C@H]2N1S(C)(=O)=O 23.4%, COC(=O)[C@@H]1[C@@H](CO)[C@@H]2Cn3c(ccc(-c4cccc(F)c4)c3=O)[C@@H]2N1C(C)=O 11.6% [at 8 µM], COCC1CC(c2ccccc2)OC(c2ccc(NC(=O)CCCCCCC(=O)O)cc2)O1 (centres undefined) 17.9%, C[C@H]1CN([C@@H](C)CO)S(=O)(=O)c2ccc(/C=C/c3ccccc3)cc2O[C@@H]1CN(C)Cc1cccnc1 -24.8% [at 0.5 µM], C[C@H]1CN([C@@H](C)CO)S(=O)(=O)c2ccc(/C=C/c3ccccc3)cc2O[C@@H]1CN(C)C 16.2%, C[C@@H]1CN([C@@H](C)CO)S(=O)(=O)c2ccc(/C=C/c3ccccc3)cc2O[C@@H]1CN(C)Cc1cccnc1 -27.8% [at 1.95 µM], CC(C)CC#Cc1ccc2c(c1)O[C@H](CN(C)Cc1ccc(F)cc1)[C@H](C)CN([C@H](C)CO)S2(=O)=O 23.3% [at 8 µM], CC(C)CC#Cc1ccc2c(c1)O[C@H](CN(C)Cc1ccc(F)cc1)[C@@H](C)CN([C@@H](C)CO)S2(=O)=O 30.5% [at 1.95 µM], C[C@@H]1CN([C@H](C)CO)S(=O)(=O)c2ccc(/C=C/c3ccccc3)cc2O[C@H]1CN(C)C 57%, CO[C@H]1CN(C)C(=O)c2cc(NC(=O)NC(C)C)ccc2OC[C@H](C)N(Cc2ccccn2)C[C@@H]1C -9.04% [at 1.95 µM], C[C@H](CO)N1C[C@H](C)[C@H](CN(C)C(=O)C2CCC2)Oc2ncc(C#Cc3cccc(F)c3)cc2C1=O 15.1% [at 8 µM], C[C@H](NC(=O)C[C@H]1C=C[C@@H](NC(=O)C2CCC2)[C@H](CO)O1)c1ccccc1 -11.6%, CNC[C@@H]1Oc2cc(-c3ccccc3F)ccc2S(=O)(=O)N([C@@H](C)CO)C[C@H]1C 20.5%, O=C(N[C@@H]1C=C[C@@H](CC(=O)N2CCCCC2)O[C@@H]1CO)c1ccc2c(c1)OCO2 15.7% [at 8 µM], CO[C@H]1CN(C)C(=O)c2cc(NS(=O)(=O)c3cccc(F)c3)ccc2OC[C@@H](C)N(Cc2cc(F)ccc2F)C[C@@H]1C 33.9%, C[C@H]1CN([C@@H](C)CO)S(=O)(=O)c2ccc(C#CCC3CCCC3)cc2O[C@@H]1CN(C)C -13.1% [at 1.95 µM], N#C[C@H]1[C@@H](c2ccc(C3=CCCCC3)cc2)[C@H](CO)N1S(=O)(=O)c1ccccc1 -7.4% [at 1.95 µM], N#C[C@@H]1[C@@H](c2ccc(C#Cc3cccnc3)cc2)[C@@H](CO)N1C(=O)C1CCCCC1 27.2%, CCC(=O)N(C)C[C@H]1Oc2cc(C#CCC3CCCC3)ccc2S(=O)(=O)N([C@@H](C)CO)C[C@@H]1C 24.3%, C[C@H](CO)N1C[C@H](C)[C@H](CN(C)C)Oc2cc(C#CCC3CCCC3)ccc2S1(=O)=O 37%, C[C@@H]1CN([C@H](C)CO)S(=O)(=O)c2ccc(C#CCC3CCCC3)cc2O[C@@H]1CN(C)C 14.7% [at 8 µM], C[C@@H]1CN([C@@H](C)CO)S(=O)(=O)c2ccc(C#CCC3CCCC3)cc2O[C@H]1CN(C)C(=O)CN(C)C -17.9%, CO[C@H]1CN(C)C(=O)c2cc(NC(=O)NC(C)C)ccc2OC[C@@H](C)N(C)C[C@H]1C 4.11%, O=C(CN1CCOCC1)NCC[C@H]1CC[C@H](NC(=O)Cc2ccccn2)[C@@H](CO)O1 -9.14% [at 0.5 µM], CCCNC(=O)Nc1ccc2c(c1)C(=O)N(C)C[C@H](OC)[C@@H](C)CN(C)[C@H](C)CO2 -9.08% [at 8 µM], C[C@H]1CN([C@@H](C)CO)S(=O)(=O)c2ccc(C#CCC3CCCC3)cc2O[C@H]1CN(C)C 10.1% [at 8 µM], CC(=O)N(C)C[C@H]1Oc2cc(C#CC3CCCCC3)ccc2S(=O)(=O)N([C@H](C)CO)C[C@H]1C 12.6% [at 8 µM], C[C@@H]1CN([C@H](C)CO)S(=O)(=O)c2ccc(C#CC3CCCC3)cc2O[C@H]1CN(C)C 49.4%, C[C@H](CO)N1C[C@H](C)[C@@H](CN(C)C)Oc2cc(C#CCC3CCCC3)ccc2S1(=O)=O 7% [at 7.5 µM], O=C(Nc1cc(F)ccc1F)N[C@@H]1CC[C@H](CC(=O)N2CCc3ccccc3C2)O[C@H]1CO 38.5%, O=C(N[C@H]1C=C[C@H](CC(=O)N2CCOCC2)O[C@H]1CO)c1cccc(F)c1 -11.2% [at 1.95 µM], CO[C@@H]1CN(C)C(=O)c2ccc(NC(=O)c3ccc(F)cc3)cc2OC[C@@H](C)N(C(=O)CN(C)C)C[C@@H]1C -12.8% [at 1.95 µM], C[C@H]1CN([C@@H](C)CO)S(=O)(=O)c2ccc(C3=CCCCC3)cc2O[C@@H]1CN(C)Cc1ccncc1 42.8%, CO[C@H]1CN(C)C(=O)c2ccc(NC(=O)c3nc4ccccc4s3)cc2OC[C@@H](C)N(Cc2cccnc2)C[C@@H]1C 23.4%, O=C(C[C@H]1C[C@@H]2c3cc(NC(=O)Nc4ccc(C(F)(F)F)cc4)ccc3O[C@@H]2[C@@H](CO)O1)NCC1CC1 14.9%, O=C(C[C@H]1C[C@H]2c3cc(NC(=O)Nc4ccc(C(F)(F)F)cc4)ccc3O[C@H]2[C@H](CO)O1)NCC1CC1 -13.1% [at 1.95 µM], O=C(C[C@H]1C[C@H]2c3cc(NC(=O)Nc4ccc(C(F)(F)F)cc4)ccc3O[C@H]2[C@@H](CO)O1)NCC1CC1 -16.4% [at 0.5 µM], COCCNC(=O)C[C@H]1C[C@H]2c3cc(NC(=O)Nc4ccc(C(F)(F)F)cc4)ccc3O[C@H]2[C@H](CO)O1 -7.9% [at 1.95 µM], COCCNC(=O)C[C@@H]1C[C@@H]2c3cc(NC(=O)Nc4ccc(C(F)(F)F)cc4)ccc3O[C@@H]2[C@H](CO)O1 9.41%, COCCNC(=O)C[C@H]1C[C@H]2c3cc(NC(=O)Nc4ccc(C(F)(F)F)cc4)ccc3O[C@H]2[C@@H](CO)O1 -9.02%, CC(C)(C)[S@](=O)N1Cc2cc(C(=O)NCc3ccc4c(c3)OCO4)nc(-c3cccc(-c4cccnc4)c3)c2[C@@H]1CCO 32.4% [at 35 µM], O=C(C[C@@H]1C=C[C@@H](NC(=O)CCN2CCCCC2)[C@H](CO)O1)Nc1ccc(-c2ccccc2)cc1 21.5%, CC(C)c1cn(CC[C@@H]2CC[C@H](NS(=O)(=O)c3ccc(F)cc3)[C@H](CO)O2)nn1 -12.5%, N#C[C@@H]1[C@H](c2ccccc2)[C@H](CO)N1S(=O)(=O)c1ccc(-c2ccccc2)cc1 15.3%, C[C@@H]1CN([C@@H](C)CO)C(=O)c2cc(C3=CCCCC3)cnc2O[C@@H]1CN(C)C(=O)c1cccc(F)c1 24.7%, C[C@H](NC(=O)C[C@@H]1C[C@@H]2c3cc(NC(=O)CC4CC4)ccc3O[C@@H]2[C@H](CO)O1)c1ccccc1 8.12% [at 35 µM]
